# Screens (PubChem BioAssay)
# Compounds with a hit are over-represented: about 4.1% of the library has one in this group of screens.
# ssDAF12 agonist: activates DAF-12 receptor from parasite S. stercoralis | HEK293 ssDAF-12/GRIP1 lit1-tk-luc reporter, luminescence; % of 3 µM dafachronic acid response | 370,000 compounds, 1% hits | activation, % at 6.8 µM;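 active = activation above the mean over all tested compounds plus 3 SD, cut at about 0.9% in these data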;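 note: 0% = DMSO-only wells and 100% = 3 µM delta7-dafachronic acid wells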
# DAX1 inh-1: inhibitors of DAX1 repression of SF-1 activated StAR promoter; HEK293T StAR-luciferase reporter, SF-1/DAX-1 repression relief; inhibition, % at 6.8 µM; 370,000 compounds, 1.1% hits;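 active = inhibition above the mean over all tested compounds plus 3 SD, cut at about 3.6% in these data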;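 note: 0% = DAX-1 cells with DMSO and 100% = cells lacking DAX-1 with DMSO; higher inhibition means more luminescence from relief of DAX-1 repression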
# hgDAF-12 ag: agonists of H. glycines DAF-12 nuclear receptor; HEK293 GAL4-hgDAF12 UAS-luciferase reporter, agonist luminescence; normalized to butyrate control; AID 687014; 370,000 compounds, 1.8% hits; activation, % at 6.8 µM;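 active = activation above a cutoff set at the mean of all screened compounds plus 3 SD, cut at about 10% in these data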;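 note: 0% = DMSO wells and 100% = sodium butyrate wells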
# hcDAF12 agonist: activators of H. contortus DAF-12 nuclear receptor | HEK293 hcDAF-12 lit1-tk-luc reporter, luminescence; 0% DMSO, 100% Δ7-dafachronic acid | activation, % at 6.8 µM | 370,000 compounds, 1.4% hits;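 active = activation above the mean of all tested compounds plus 3 SD, cut at about 5.5% in these data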;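 note: 100% = response to 3 µM Δ7-dafachronic acid high control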
# DAX1 inh-2: NR0B1 (DAX1) inhibition | HEK293 Gal4-DAX1 luciferase reporter, luminescence | inhibition, % at 6.75 µM | 340,000 compounds, 0.99% hits | AID 504766;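 active = inhibition above the mean over all tested compounds plus 3 SD, cut at about 4.2% in these data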;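 note: 0% = DAX1-transfected cells with DMSO and 100% = empty-vector control cells with DMSO; inhibition shows as a rise in luminescence from relieved DAX1 repression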
# DAX1 inh confirm: NR0B1 (human) inhibition, confirmation; shares compounds with DAX1 inh-1; HEK293T StAR-promoter luciferase reporter, SF-1/DAX-1 repression; inhibition, % at 6.8 µM; 2,400 compounds, 87% hits;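 active = inhibition above the average of every tested compound plus 3 SD, cut at about 3.8% in these data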;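 note: 0% = DAX-1 cells with DMSO and 100% = no DAX-1 control cells with DMSO; active compounds raise luminescence by relieving repression of the StAR reporter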
# Target sequence (P51843 whole entry, looked up): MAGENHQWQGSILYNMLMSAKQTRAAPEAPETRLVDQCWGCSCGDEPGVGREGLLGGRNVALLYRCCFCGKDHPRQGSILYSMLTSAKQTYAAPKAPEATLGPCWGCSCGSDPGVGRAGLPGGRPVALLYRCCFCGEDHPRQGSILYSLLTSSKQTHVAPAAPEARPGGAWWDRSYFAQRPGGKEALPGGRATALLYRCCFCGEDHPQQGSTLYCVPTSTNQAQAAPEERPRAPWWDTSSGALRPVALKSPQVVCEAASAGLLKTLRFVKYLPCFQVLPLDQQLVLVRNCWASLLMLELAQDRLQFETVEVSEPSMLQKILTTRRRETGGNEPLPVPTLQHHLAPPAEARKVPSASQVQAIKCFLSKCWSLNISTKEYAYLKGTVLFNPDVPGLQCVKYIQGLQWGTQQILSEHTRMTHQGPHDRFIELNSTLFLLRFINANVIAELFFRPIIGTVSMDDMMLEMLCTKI
# SF1 AF2mut Luc: counter-screen for DAX1 inhibitors: nonselective inhibitors with SF-1 AF2 mutant. 2,400 compounds, 78% hits. AID 652136. shares compounds with DAX1 inh-1. inhibition, % at 6.8 µM. HEK293 StAR-luciferase, luminescence;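 active = inhibition above the mean of all tested compounds plus 3 SD, cut at about 3% in these data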;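 note: 0% = DAX-1 transfected cells with DMSO and 100% = cells without DAX-1 with DMSO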
# An asterisk follows results filed as active; . = not tested or not shown.
SMILES,ssDAF12 agonist,DAX1 inh-1,hgDAF-12 ag,hcDAF12 agonist,DAX1 inh-2,others
O=C(Cc1c[nH]c2ccccc12)NNCc1ccc(N(CCCl)CCCl)cc1,49*,-1,1,4,1,
Cc1ccc(OP2(=O)Nc3cc(C)c(C)cc3S2)cc1 (stereo unspecified),1,1,4,5.7*,2,
O=C(N/N=C/c1c(O)n(C2CCCCC2)c(=S)[nH]c1=O)c1ccccc1,-1,4.8*,6,2,0,DAX1 inh confirm=3;SF1 AF2mut Luc=2
COC(=O)C1=C(c2ccc(OC(F)(F)F)cc2)C[C@@H]2CC[C@H]1N2C(=O)NCc1ccco1,0,-1,0,-1,.,
Cc1ccccc1-n1c(O)c(/C=C2/C(c3ccccc3)=Nc3ccccc32)c(=O)[nH]c1=O,-1,-2,0,1,-1,
Cc1ccc2[nH]c(C)c(CCNCc3cccnc3)c2c1,1.0*,0,-1,-1,0,
N#CCCC#N,-1,0,1,-2,.,
Cc1ccccc1C(=O)NCCN1CCC2(CC1)C(=O)NCN2c1ccccc1,0,1,1,-2,.,
CCOC(=O)[C@]12Cc3cc4ccccc4cc3[C@H]1N(Cc1ccccc1)C(=O)c1cc(OC)ccc12,-1,3.7*,5,0,.,
O=S(=O)(c1ccc(Cl)cc1)N1Cc2ccc(Br)cc2-n2nncc2C1,-1,1,1,-1,.,
NCCNc1ccc([N+](=O)[O-])c2cccnc12,-2,1,6,2,6.0*,
O=C(NC(C(Cl)Cl)N1CCOCC1)c1ccccc1 (stereo unspecified),0,0,-2,1,-1,
CC(Cc1ccccc1)NC(=O)NC(C)Cc1ccccc1 (stereo unspecified),0,2,13*,2,1,
Clc1ccccc1NC1=NCCCS1,-1,0,1,0,0,
COc1ccc2[nH]c3c(c2c1)CCNC3C (stereo unspecified),0,-1,-1,5.7*,2,
O=C(N/N=C/c1c(O)n(CCC2=CCCCC2)c(=O)[nH]c1=O)c1ccccc1,0,2,7,2,0,
CCN(CC)C(=O)c1ccc(NC(=O)CCCSc2ccccc2)cc1,-2,0,0,0,0,
O=c1[nH]c(=O)n(CCc2ccccc2)c(O)c1C=NCc1ccc2c(c1)OCO2,-2,1,0,0,-1,
Fc1ccc2nc(-c3ccc(CN4CCC(n5nnc6ccccc65)CC4)cc3)c(-c3ccccc3)nc2c1,-2,-1,-2,-2,.,
CNC(=O)O/N=C(\C)Cc1nnn(-c2cc(C)on2)n1,-1,0,2,0,5.1*,
CC[C@]12CC[C@H](O)CC1=CCC1C2CC[C@]2(C)C(=O)CCC12 (stereo partly specified),-1,0,1,-1,.,
CCOP(=O)(C#Cc1ccccc1)C(O)c1ccc(Br)cc1 (stereo unspecified),-1,0,-2,-2,4.6*,
c1ccc2c(CN3CCCCC3)c[nH]c2c1,0,1,3,2,-1,
COc1ccc2[nH]c(C)c(CCNCc3cc(OC)c(OC)c(OC)c3)c2c1,-2,-1,-2,-1,0,
CC1=Nc2ccccc2/C1=C/c1c(O)n(C)c(=O)[nH]c1=O,1,0,2,6.4*,3,
SMILES,ssDAF12 agonist,DAX1 inh-1,hgDAF-12 ag,hcDAF12 agonist,DAX1 inh-2,others
COc1cccc(C(=O)NCCN2CCC3(CC2)C(=O)NCN3c2ccccc2)c1,-1,2,3,-3,.,
CC(=O)C1C(N2CC2)CC2C3CCC4=CC(=O)CCC4(C)C3CCC21C (stereo unspecified),-1,-1,-2,0,1,
CC[C@]12CCN(CC3(O)CC3)[C@H](Cc3ccc(O)cc31)C2(C)C,0,1,1,0,.,
CN1C[C@H](O)[C@H]2C[C@@H]1c1ccccc1O2,-1,1,-3,-1,.,
CCOP(=O)(OCC)C1(C(=O)O)CCCC1,-1,-1,0,-1,5.1*,
COc1cccc(NC2=NCCS2)c1,-1,0,2,-1,.,
CCN(CC)C(=O)c1ccc(NC(=O)Nc2ccccc2F)cc1,0,6.5*,11*,5,-5,DAX1 inh confirm=8.9*;SF1 AF2mut Luc=4.2*
CC(C)C(NC(=O)C(C(C)C)N(C)C)C(=O)N(C)C(C(=O)N1CCCC1C(=O)N1CCCC1C(=O)NCc1ccccc1)C(C)C (stereo unspecified),0,5.4*,-7,0,1,DAX1 inh confirm=21*;SF1 AF2mut Luc=-7
COc1cc2c3cc1Oc1cc(ccc1O)C[C@@H]1c4c(cc(OC)c(O)c4Oc4ccc(cc4)C[C@H]3N(C)CC2)CCN1C,0,4.5*,-3,2,1,
O=C(CN1CCCCC1)c1cccc(Br)c1,-1,0,-1,-1,1,
c1ccc2oc(-c3ccc4c(c3)CNCc3cnnn3-4)cc2c1,0,5.0*,9,0,.,DAX1 inh confirm=7.0*;SF1 AF2mut Luc=4.6*
COc1ccc(OC)c(C(c2c(O)c3ccccc3oc2=O)c2c(C)n(C)n(-c3ccccc3)c2=O)c1 (stereo unspecified),-1,0,0,-1,6.6*,
COC(=O)C1=Nc2ccccc2/C1=C\c1c(O)n(-c2cc(OC)ccc2OC)c(=O)[nH]c1=O,-1,0,3,5.8*,0,
COC1CCC(OC2CC(C3(C)CCC4(CC(O)C(C)C(C(C)/C=C(\C)C(=O)C(C)CC(C)C(=O)O)O4)O3)OC3(OC(C4OC(O)(CO)C(C)CC4C)CC3C)C2C)OC1C (stereo unspecified),-1,9.6*,-3,-1,0,DAX1 inh confirm=-9;SF1 AF2mut Luc=-12
CC[N+](C)(CC)CCCCOc1ccc2c(c1)C(=O)c1cc(OCCCC[N+](C)(CC)CC)ccc1-2,-2,0,3,-1,5.5*,
O=c1[nH]cnc2nc(-c3ccc(N(CCCl)CCCl)cc3)[nH]c12,-1,5.5*,8,2,1,DAX1 inh confirm=11*;SF1 AF2mut Luc=0
CCOC(=O)[C@]12Cc3ccccc3[C@H]1N(CCC(=O)OC)C(=O)c1cc(OC)ccc12,-1,7.2*,-1,2,.,DAX1 inh confirm=4.1*;SF1 AF2mut Luc=9.3*
C=Cn1ccnc1P(=S)(c1ccc(Cl)cc1)c1nccn1C=C,0,0,0,0,5.2*,
CC(Cc1ccccc1)NC(=O)c1ccc(N)cc1 (stereo unspecified),1,1,9,3,4.8*,
C=Cn1ccnc1P(=S)(c1ccccc1)c1nccn1C=C,-1,0,-4,0,0,
